HPGD block = qHTS Assay for Inhibitors of HPGD (15-Hydroxyprostaglandin Dehydrogenase); actives 4.3% (n = 150,000); purified HPGD, NADH fluorescence kinetic, PGE2 substrate; 15-hydroxyprostaglandin dehydrogenase [NAD(+)] (Homo sapiens), P15428; Potency, µM, for the others: at the top dose activity change, negative = inhibition, actives largely listed as inhibitors; note: potency is the fitted concentration of half-maximal effect
Target sequence (P15428 whole entry, looked up): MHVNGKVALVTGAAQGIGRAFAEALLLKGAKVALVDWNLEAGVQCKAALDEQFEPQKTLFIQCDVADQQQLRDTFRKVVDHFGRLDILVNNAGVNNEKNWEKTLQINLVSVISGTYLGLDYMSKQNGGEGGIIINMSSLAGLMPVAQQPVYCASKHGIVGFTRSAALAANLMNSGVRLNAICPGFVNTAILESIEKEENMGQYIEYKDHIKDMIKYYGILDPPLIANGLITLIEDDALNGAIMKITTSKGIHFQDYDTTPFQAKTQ
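NADH formation kinetics: reaction with 30 uM PGE2 and 1 mM NAD+ (final), 20 nM enzyme, Tris-HCl pH 8 with Tween 20, after 15 min compound preincubation at room temperature. Fluorescence change, last versus first of five reads.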
ALDH1A1 inh = qHTS Assay for Inhibitors of Aldehyde Dehydrogenase 1 (ALDH1A1); Purified ALDH1A1, NADH fluorescence, propionaldehyde substrate; actives 7.3% (n = 220,000); Potency, µM (titrated, usually from 75.3 µM), without a hit: top-dose activity, negative = inhibition, actives largely listed as inhibitors; Aldehyde dehydrogenase 1A1 (Homo sapiens), P00352; AID 1030, 2008;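 note: potency is the fitted concentration of half-maximal effect; plate controls were no enzyme wells and a reference inhibitor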
PNC assembly inh = High Content Assay for Compounds that inhibit the Assembly of the Perinucleolar Compartment; actives 3.1% (n = 140,000); activity change (PNC), negative = inhibition, % at 10 µM; AID 2417, 2010; PC3M PTB-GFP, PNC prevalence imaging, 16 h; hits give low values;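 active = readout at or below -70, meaning at least 70% loss of cells showing the perinucleolar compartment, a nuclear body marking cancer cells; inconclusive = readout between -30 and a set limit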;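 note: plate controls were DMSO wells for no effect and camptothecin positive control wells for full effect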
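Compounds are pinned in duplicate onto adhered PC3M cells stably expressing GFP-tagged PTB and incubated 16 h at 37 C. Cells are then fixed, nuclei stained with Hoechst, and PNC-positive cells counted.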
* = called active by the depositor; ? = inconclusive; · = no result given; [ ] = remark or other dose. This is a sample that favours compounds with a hit; in the whole collection about 11% have one here. Unless noted, calls come from the whole dose curve; as a rule, active = well fitted inhibition curve with a large enough effect (not every such curve was filed as active); inconclusive = small, poorly fitted or top-dose-only effect, or another doubt; inactive = no such curve, though single readings can be large or run the other way. Unless noted, % is set by controls: 0 for no effect and ±100 for the full control effect.

SMILES	HPGD block	ALDH1A1 inh	PNC assembly inh
COC(=O)c1cccc(N(C(=O)c2cnccn2)C(C(=O)NC2CCCCC2)c2cn(C)nc2C)c1 (centres undefined)	-9%	0%	?
Cc1csc(NC(=O)CS(=O)(=O)c2ccccc2)n1	·	1%	·
Cc1ccc(C2CC(c3ccc(C)cc3)n3nc(N)nc3N2)cc1 (centres undefined)	-9%	0%	?
Cc1cccc(NCCC#N)c1	-8%	-7%	-134*
COC(=O)CCn1c(C)cc(C(=O)COc2ccccc2C(N)=O)c1C	·	7%	·
COc1ccc(C(=O)CC(Nc2ccc([N+](=O)[O-])cc2)c2ccc(Cl)cc2)cc1 (centres undefined)	-6%	-12%	?
O=C(CSc1nccc(=O)[nH]1)NN(c1ccccc1)c1ccccc1	·	2%	·
C=CCn1c(COc2ccccc2F)nnc1SCC(=O)NC(=O)NCc1ccco1	-7%	?	-20
Cc1ccc2c(c1)C1CCCC3C1N2CC(=O)N3Cc1ccccc1 (centres undefined)	-23%	22µM*	?
COC(=O)C1=C(C)N(C)C(=S)N(C)C1c1cccc(Br)c1 (centres undefined)	·	-3%	·
O=C(Nc1cc2c(cc1Cl)OCCCO2)c1ccccc1	-15%	1%	?
C[C@@H]1NC(=O)c2cc([N+](=O)[O-])cc(I)c2OCC[C@@H](C(=O)NC(CC(=O)O)C(N)=O)NC(=O)[C@H](CC(N)=O)NC1=O (some centres undefined)	-3%	?	-2
CCOC(=O)C1CCCN(S(=O)(=O)c2cccc3cccnc23)C1 (centres undefined)	-12%	?	?
Cc1ccccc1S(=O)(=O)Cc1ccc(C(=O)NCc2cccnc2)o1	-8%	14µM*	1
COc1cc(-c2nnc3sc(Cc4ccccc4)nn23)cc(OC)c1OC	?	22µM*	22
c1ccc(-c2nc3c([nH]2)CCc2nonc2-3)cc1	·	4.5µM*	·
Cc1cccn2c(CN(C)CC3CCCCO3)c(C(=O)N3CCCCC3)nc12 (centres undefined)	·	0.2µM*	·
O=c1c(-c2ccc(F)cc2)[n+]([O-])c2ccccc2n1OCc1ccccn1	·	2%	·
CN1CCN(CC(=O)n2c3c(c4ccccc42)CCCC3)CC1	0%	-11%	?
O=C1CC(c2ccco2)CC(O)=C1C=Nc1cc(Cl)ccc1O (centres undefined)	8.9µM*	?	-8
Cc1ccc(/C=N/NC(=O)Cc2cccs2)o1	-21%	13µM*	-22
CC(C)OC(=O)CSc1nc2ncc(Cl)cc2[nH]1	-25%	-4%	-13
CS(=O)(=O)N(CC(=O)NCCc1ccccc1)c1cccc([N+](=O)[O-])c1	·	5%	·
Cc1cc(Cl)ccc1OCC(=O)NCc1ccncc1	-10%	-3%	72
O=C(Nc1ccc(F)cc1)C(c1ccccc1)N1CCN(C(=O)c2ccco2)CC1 (centres undefined)	-18%	5µM*	36
SMILES	HPGD block	ALDH1A1 inh	PNC assembly inh
FC(F)Sc1nnc(-c2cccs2)n1-c1ccccc1	-12%	26%	-80*
CCOC(=O)[C@@H](O)Cc1cnc2ccccc2n1	0%	-14%[13.5 µM]	·
O=C(NCCCN=C1NS(=O)(=O)c2ccccc21)c1ccc(S(=O)(=O)N2CCCCC2)cc1	-19%	14µM*	?
O=C(NC1CCS(=O)(=O)C1)c1cccc(S(=O)(=O)N2CCCCC2)c1 (centres undefined)	0%	3%	?
CCN=c1scc(-c2ccccc2)n1/N=C/c1ccccn1	-12%	?	-125*
CO[C@H]1COC(=O)[C@@H](C)COC(=O)[C@@H](OCc2ccccc2)/C=C\[C@@H]1C	·	-13%[13.5 µM]	·
Cc1ccc(NC(=O)c2sc3nc[nH]c(=O)c3c2C)c(C)c1	-26%	3%	50
CCOC(=O)c1ccccc1NC(=O)CSc1nccn1C	-10%	-11%	-100*
C/C(=N\NC(=O)CC1N=C(Cc2ccccc2)NNC1=O)c1ccc(Cl)cc1Cl (centres undefined)	0%	7%	20
Cc1cc2ncc(C(=O)Nc3ccsc3C(=O)O)c(C)n2n1	·	14µM*	·
CSc1ccccc1C(=O)NCc1ccc2c(c1)OCO2	0.5µM*	13%	46
Cc1nc([N+](=O)[O-])c(Br)n1CC(=O)c1cccc([N+](=O)[O-])c1	·	25µM*	·
Cc1cccc(C)c1NC(=O)C(c1cccs1)N(Cc1ccco1)C(=O)Cn1nnc2ccccc21 (centres undefined)	-10%	1%	?
Clc1ccc(OCc2nnc(-c3ccccc3Br)o2)cc1	-28%	-10%	1
COc1ccc(NC(=O)c2c(N)no[n+]2[O-])cc1	·	-5%	·
O=C(C(Cc1ccccc1)n1cccc1)N1CCN(c2cccc(Cl)c2)CC1 (centres undefined)	-10%	-5%	15
COc1ccc(C(=O)NCCN2CCOCC2)c(OC)c1OC	·	12%	·
CCN(CC)CCCNC(=O)C1CCC(=O)N(c2ccc(OC)cc2)C1c1ccc(F)cc1 (centres undefined)	-9%	1%	62
COc1ccc(NC(=O)c2cccc(S(=O)(=O)Nc3ccc(Br)cc3)c2)cn1	-11%	-7%	?
CC1(C)CC(CC(=O)NNc2nc(-c3ccccc3)cs2)C(=O)O1 (centres undefined)	-11%	1%	-84*
c1ccc2c(CSCCc3ccncc3)cccc2c1	?	?	35
COc1ccc(CN(CCO)CCO)cc1[N+](=O)[O-]	-4%	-37%	-13
Cc1ccc2[nH]c(SCC(=O)N3CCOCC3)nc2c1C	3%	-6%	2
Cc1cccc(Oc2cc([N+](=O)[O-])cc3c2C(=O)Nc2ccccc2O3)c1	-11%	0%	-83*
Cc1ccc(NC(=O)c2cc(C)nn2-c2ccccc2)cc1	-9%	-2%	5
SMILES	HPGD block	ALDH1A1 inh	PNC assembly inh
COC(=O)N1C2=C(c3ccccc3[C@@H]1CC(=O)Nc1ccc(Br)cc1)[C@@H]1C(=O)N(c3ccccc3)C(=O)[C@@H]1[C@H](C)C2	-13%	?	·
CCc1ccc(CNc2ccc(N3CCN(C(C)=O)CC3)cc2)cc1	-13%	22µM*	?
Cc1nnc(NC(=O)C2COc3ccccc3O2)s1 (centres undefined)	-5%	4%	24
CC(=O)Nc1nc(-c2ccc(Br)s2)cs1	-5%	-12%	?
S=C(N=Nc1ccccc1)NNc1ccccc1	?	11µM*	-24
O=C(COc1ccc(C(=O)c2ccccc2)cc1)NCC1CCCCC1	-19%	?	23
C(=N\c1nc2ccccc2n1Cc1ccccc1)/c1cccs1	-11%	?	29
Fc1ccc(SCCc2ccncc2)cc1	-18%	-4%	71
CC(=O)NC(=S)Nc1ccc([N+](=O)[O-])cc1C	·	-15%	·
CCC(Sc1nncn1C)C(=O)Nc1ccccc1OC (centres undefined)	-12%	7%	4
Cc1ccccc1C(=O)Nc1nc(=S)ss1	14µM*	3.2µM*	?
